Records with an inconclusive call do not appear. The source made the active and inactive calls. Calls come from the whole dose curve; as a rule, active = well fitted curve in the direction sought with a large enough effect; inconclusive = small, poorly fitted or top-dose-only effect, or another doubt; inactive = no such curve, though single readings can be large; an effect the other way counts as inactive or inconclusive.
Tests used:
[1] = system: HACAT; assay: qHTS assay to identify novel small-molecules to repurpose for Merkel cell carcinoma treatment (AID 1296009); details: MCC and control cell lines, CellTiter-Glo viability, 72 h; at 44.8 µM (top of the series) unless noted; note: nearly all actives have a fitted effect of over 60% in size
In short: (§1)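 Cells were treated for 72 hr at 37 degree celsius with compounds in 8- or 11-point dose response. Viability was read by CellTiter-Glo luminescence, normalized to no-cell (cytotoxicity) and DMSO controls.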

[2] = system: MCC-13; assay: as above; details: MCC and control cell lines, CellTiter-Glo viability, 72 h; series mostly up to 46 µM
In short: as §1

[3] = system: MCC-26; assay: as above; details: MCC and control cell lines, CellTiter-Glo viability, 72 h; series mostly up to 46 µM
In short: as §1

[4] = system: MKL-1; assay: as above; details: MCC and control cell lines, CellTiter-Glo viability, 72 h; series mostly up to 46 µM
In short: as §1

[5] = system: UISO; assay: as above; details: MCC and control cell lines, CellTiter-Glo viability, 72 h; series mostly up to 46 µM
In short: as §1

[6] = system: C33A; assay: Primary qHTS to identify gynecologic anti-cancer compounds using libraries of approved drugs and bioactive compounds (AID 1345084); details: Gynecologic cancer cell panel viability, ATPlite luminescence, 48 h; series mostly up to 57.5 µM; note: nearly all actives have a fitted effect of over 55% in size
In short: (§2)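 Five-concentration response, 48 h; readout is ATP-driven luciferase luminescence.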

[7] = system: CAOV3; assay: as above; details: Gynecologic cancer cell panel viability, ATPlite luminescence, 48 h; series mostly up to 57.5 µM
In short: as §2

[8] = system: CASKI; assay: as above; details: Gynecologic cancer cell panel viability, ATPlite luminescence, 48 h; series mostly up to 57.5 µM
In short: as §2

[9] = system: Es-2; assay: as above; details: Gynecologic cancer cell panel viability, ATPlite luminescence, 48 h; series mostly up to 57.5 µM
In short: as §2

[10] = system: HeLa; assay: as above; details: Gynecologic cancer cell panel viability, ATPlite luminescence, 48 h; series mostly up to 57.5 µM
In short: as §2

[11] = system: Hek293T; assay: as above; details: Gynecologic cancer cell panel viability, ATPlite luminescence, 48 h, control line for the selectivity index; series mostly up to 57.5 µM
In short: as §2

[12] = system: JEG-3; assay: as above; details: Gynecologic cancer cell panel viability, ATPlite luminescence, 48 h; series mostly up to 57.5 µM
In short: as §2

[13] = system: OV90; assay: as above; details: Gynecologic cancer cell panel viability, ATPlite luminescence, 48 h; series mostly up to 57.5 µM
In short: as §2

[14] = system: PA-1; assay: as above; details: Gynecologic cancer cell panel viability, ATPlite luminescence, 48 h; series mostly up to 57.5 µM
In short: as §2

[15] = system: SKOV3; assay: as above; details: Gynecologic cancer cell panel viability, ATPlite luminescence, 48 h; series mostly up to 57.5 µM
In short: as §2

[16] = system: Tov-21-G; assay: as above; details: Gynecologic cancer cell panel viability, ATPlite luminescence, 48 h; series mostly up to 57.5 µM
In short: as §2

[17] = system: WaGa; assay: qHTS assay to identify novel small-molecules to repurpose for Merkel cell carcinoma treatment (AID 1296009); details: MCC and control cell lines, CellTiter-Glo viability, 72 h; series mostly up to 46 µM; note: nearly all actives have a fitted effect of over 60% in size
In short: as §1

[18] = system: MKL-2; assay: as above; details: MCC and control cell lines, CellTiter-Glo viability, 72 h; series mostly up to 46 µM
In short: as §1

[19] = system: NIH3T3; assay: as above; details: MCC and control cell lines, CellTiter-Glo viability, 72 h; at 44.8 µM (top of the series) unless noted
In short: as §1

Measured: Potency

CO/N=C(/C(=O)N[C@@H]1C(=O)N2C(C(=O)OCOC(=O)C(C)(C)C)=C(C)CS[C@H]12)c1csc(N)n1
inactive: [1] | [2] | [3] | [4] | [5] | [6] | [7] | [8] | [9] | [10] | [11] | [12] | [13] | [14] | [15] | [16]

O=C1OC2(c3ccccc31)c1cc(I)c(O)c(I)c1Oc1c2cc(I)c(O)c1I
inactive: [1] | [2] | [3] | [4] | [5] | [17] | [6] | [7] | [8] | [9] | [10] | [11] | [12] | [13] | [14] | [15] | [16]

COc1ccc2c(c1)c(CC(=O)OC/C=C(\C)CC/C=C(\C)CCC=C(C)C)c(C)n2C(=O)c1ccc(Cl)cc1
inactive: [1] | [2] | [3] | [4] | [5] | [6] | [7] | [8] | [9] | [10] | [11] | [12] | [13] | [14] | [15] | [16]

CN(C)CCOC1=Cc2ccccc2Sc2ccc(Cl)cc21
inactive: [1] | [2] | [3] | [4] | [5] | [6] | [8] | [9] | [10] | [11] | [12] | [14] | [15] | [16]

Cc1ccc(CCn2c3c(c4cc(Cl)ccc42)CN(C)CC3)cn1
inactive: [1] | [2] | [3] | [4] | [5] | [6] | [7] | [8] | [9] | [10] | [11] | [12] | [13] | [14] | [15] | [16]

Nc1c(I)cc(I)c(C(=O)N(CCC(=O)O)c2ccccc2)c1I
inactive: [1] | [2] | [3] | [4] | [18] | [5] | [17] | [6] | [7] | [8] | [9] | [10] | [11] | [12] | [13] | [14] | [16]

Cc1ccc(C(=O)Oc2ccc(C(O)CNC(C)(C)C)cc2OC(=O)c2ccc(C)cc2)cc1 (stereo unspecified)
inactive: [1] | [2] | [3] | [19] | [5] | [6] | [8] | [9] | [10] | [11] | [12] | [14] | [16]

CCOCCn1c(C2CCN(CCc3ccc(C(C)(C)C(=O)O)cc3)CC2)nc2ccccc21
inactive: [1] | [2] | [3] | [4] | [18] | [5] | [17] | [6] | [8] | [9] | [10] | [11] | [12] | [13] | [14] | [15] | [16]
